Measurements taken from PubChem BioAssay (NCI).
The panel holds about 83,000 compounds, 20% with a hit somewhere; the sample as a whole holds those more often.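 Percent growth is the endpoint: 0 to 100 indicates growth inhibition (40 means 60% inhibition), 0 means no net growth, and negative values indicate cell death.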 Calls of active or inactive are those of the source. Rule for the calls: active = growth percent below 10; inactive = the rest.

Columns and labels:
Assay in all cases: NCI-60 one-dose screen, 48 h (100 = growth as untreated, 0 = no growth, -100 = all killed)
Conditions in all cases: 10 µM unless noted
SK-MEL-2 melanoma = tested on: SK-MEL-2 melanoma
EKVX NSCLC = tested on: EKVX NSCLC
SN12C renal = tested on: SN12C renal
UO-31 renal = tested on: UO-31 renal
TK-10 renal = tested on: TK-10 renal
CAKI-1 renal = tested on: CAKI-1 renal
A498 renal = tested on: A498 renal
CCRF-CEM leukemia = tested on: CCRF-CEM leukemia
MOLT-4 leukemia = tested on: MOLT-4 leukemia

Measured: growth

CCOC(=O)c1c(NC(=O)c2ccc(C(F)(F)F)cc2)sc2c3c(ccc12)OCN(C)C3
inactive: SK-MEL-2 melanoma 72.8% | EKVX NSCLC 79.5% | SN12C renal 48.1% | UO-31 renal 70.9% | A498 renal 89.1%
active: TK-10 renal -15.7% | CAKI-1 renal -23.9% | CCRF-CEM leukemia 2.17% | MOLT-4 leukemia -8.7%

CC1=C(SCC(=O)OCCCCCC(C)C)C(=O)c2ccccc2C1=O
inactive: SK-MEL-2 melanoma 99.1% | EKVX NSCLC 82.5% | SN12C renal 83% | UO-31 renal 62.9% | TK-10 renal 133% | CAKI-1 renal 80.3% | A498 renal 107% | CCRF-CEM leukemia 91.3% | MOLT-4 leukemia 79.4%

C=C(C)[C@@H]1CC[C@]2(C(=O)O)CC[C@]3(C)[C@H](CC[C@@H]4[C@@]5(C)C/C(=C/c6ccccn6)C(=O)C(C)(C)[C@@H]5CC[C@]43C)[C@@H]12
inactive: SK-MEL-2 melanoma 68.5% | EKVX NSCLC 33.3% | SN12C renal 41.1% | UO-31 renal 35.8% | TK-10 renal 60.8% | CAKI-1 renal 26.8% | A498 renal 61.7% | CCRF-CEM leukemia 21.8% | MOLT-4 leukemia 29.4%

FC(F)(F)c1cc(Br)cc(-c2cc(-c3ccc4c(c3)OCCO4)[nH]n2)c1
inactive: SK-MEL-2 melanoma 77.4% | EKVX NSCLC 52.4% | SN12C renal 44.7% | UO-31 renal 51.3% | TK-10 renal 121% | CAKI-1 renal 33.3% | A498 renal 11.6% | CCRF-CEM leukemia 14.9% | MOLT-4 leukemia 22.5%

O=C(N/N=C\c1ccc([N+](=O)[O-])cc1)c1ccc2nc(-c3ccc(Br)cc3)[nH]c2c1
inactive: SK-MEL-2 melanoma 51.9% | EKVX NSCLC 45.4% | SN12C renal 16.9% | UO-31 renal 41.6% | TK-10 renal 64.6% | CAKI-1 renal 34.8% | A498 renal 21.4% | CCRF-CEM leukemia 10.6%
active: MOLT-4 leukemia 5.71%

O=C(CCCCCCNC(=O)c1csc(Br)n1)NO
inactive: SK-MEL-2 melanoma 57.3% | EKVX NSCLC 53.3% | SN12C renal 73.4% | UO-31 renal 22.7% | CAKI-1 renal 21% | CCRF-CEM leukemia 16.1% | MOLT-4 leukemia 17.4%
active: TK-10 renal -3.87% | A498 renal -4.04%

COC(=O)CCSC1=C(C)C(=O)c2ccccc2C1=O
inactive: SK-MEL-2 melanoma 107% | EKVX NSCLC 74.2% | SN12C renal 92.5% | UO-31 renal 64.6% | TK-10 renal 162% | CAKI-1 renal 80.4% | A498 renal 116% | CCRF-CEM leukemia 45.7% | MOLT-4 leukemia 31.8%

COc1ccccc1/C=C1\Oc2ccc(O)c(O)c2C1=O
inactive: SK-MEL-2 melanoma 102% | EKVX NSCLC 78.5% | SN12C renal 94.5% | UO-31 renal 82.1% | TK-10 renal 100% | CAKI-1 renal 78.4% | A498 renal 85.1% | CCRF-CEM leukemia 75.5% | MOLT-4 leukemia 85%

Brc1cc(-c2cc(-c3ccc4c(c3)OC=CO4)[nH]n2)cs1
inactive: SK-MEL-2 melanoma 106% | EKVX NSCLC 72.8% | SN12C renal 98.8% | UO-31 renal 71.2% | TK-10 renal 192% | CAKI-1 renal 63.8% | A498 renal 87.1% | CCRF-CEM leukemia 89.9% | MOLT-4 leukemia 78.7%

COc1ccc2c(c1)c(/C=N/Nc1ccnc3cc(Cl)ccc13)cn2C
active: SK-MEL-2 melanoma -80.8% | EKVX NSCLC -81.2% | SN12C renal -81.5% | UO-31 renal -89.5% | TK-10 renal -79.9% | CAKI-1 renal -92% | CCRF-CEM leukemia -29.2% | MOLT-4 leukemia -49.6%

CC1CC(=O)C2=C(C1)Nc1ccc(Br)cc1CC2c1c[nH]c2ccc(Br)cc12 (stereo not given)
inactive: SK-MEL-2 melanoma 37.3% | EKVX NSCLC 41.2% | SN12C renal 53.6% | UO-31 renal 50.9% | TK-10 renal 79.4% | CAKI-1 renal 38.1% | A498 renal 19.7% | CCRF-CEM leukemia 29.7% | MOLT-4 leukemia 35.8%

NS(=O)(=O)c1ccc(Nc2nc(N/N=C/C=C/c3ccccc3)nc(Nc3ccccc3)n2)cc1
inactive: SK-MEL-2 melanoma 45% | EKVX NSCLC 71.3% | SN12C renal 48.1% | UO-31 renal 39.6% | TK-10 renal 86.8% | CAKI-1 renal 46.1% | A498 renal 40.2% | CCRF-CEM leukemia 24.8% | MOLT-4 leukemia 12.3%

C#C[C@]1(O)CC[C@H]2[C@@H]3CC=C4c5sc(N(C)c6ccccc6)nc5CC[C@]4(C)[C@H]3CC[C@@]21C
inactive: SK-MEL-2 melanoma 85.8% | EKVX NSCLC 103% | SN12C renal 91.2% | UO-31 renal 106% | TK-10 renal 137% | CAKI-1 renal 92.3% | A498 renal 88.4% | CCRF-CEM leukemia 44.3% | MOLT-4 leukemia 31.3%

COc1cccc2c1[C@H](OC)[C@]13O[C@@]1(C2=O)[C@H](O)[C@H](C)[C@@](O)(C(=O)[C@@H]1O[C@H]1C)[C@@H]3O
active: SK-MEL-2 melanoma -55.7% | EKVX NSCLC -39.5% | SN12C renal -8.82% | UO-31 renal -16.1% | TK-10 renal -22.6% | CAKI-1 renal -23.4% | A498 renal -82.4% | CCRF-CEM leukemia -20.3% | MOLT-4 leukemia -39.8%
